From PubChem
A selection: hits, their analogues and other compounds. The true share with any hit is near 6.6%.
Gli-Sufu antag – Gli-Sufu pathway antagonism; inhibition, % at 5 µM; actives 0.74% (n = 340,000); Sufu-KO-LIGHT fibroblasts, Gli luciferase reporter luminescence;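 active means inhibition above about 55%, limit read from the data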
GRIN3A LBD mod – modulates the human NR3A ligand-binding domain | NR3A LBD differential scanning fluorimetry, Tm shift; 0% = protein alone, 100% = glycine-bound protein | Tm shift relative to glycine control, % at 25 µM | actives 2.5% (n = 340,000);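 active means melting temperature shift of at least 10% of the positive control shift, at one fixed dose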
MPTP block – inhibitors of mitochondrial permeability transition pore. AID 602449. actives 1.4% (n = 360,000). isolated mouse mitochondria, Ca2+ swelling absorbance, 30 min. inhibition, % at 10 µM;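 active means inhibition of 50% or more, scaled per plate between neutral and stimulator controls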
Beta cell apopt – beta cell apoptosis inhibition; actives 0.8% (n = 300,000); protection from apoptosis, % (concentration not given with the values); INS-1E cytokine-induced death, ATP luminescence, 48 h; percent of positive-control rescue, neutral wells zero; AID 435005;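 active means Every replicate reaches about 75%, or at least half do and their mean reaches it too, limit read from the data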;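 further: higher means more ATP so stronger rescue from cytokine killing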
Mdm2-MdmX inh – disrupts the human Mdm2-MdmX interaction. inhibition, % at 8 µM. actives 3% (n = 330,000). O15151+Q00987. AID 485346. SaOS-2 split-luciferase Mdm2/MdmX complementation, luminescence;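 active means inhibition of at least 50% at 8 µM in the primary screen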
Target sequence (O15151 whole entry, looked up): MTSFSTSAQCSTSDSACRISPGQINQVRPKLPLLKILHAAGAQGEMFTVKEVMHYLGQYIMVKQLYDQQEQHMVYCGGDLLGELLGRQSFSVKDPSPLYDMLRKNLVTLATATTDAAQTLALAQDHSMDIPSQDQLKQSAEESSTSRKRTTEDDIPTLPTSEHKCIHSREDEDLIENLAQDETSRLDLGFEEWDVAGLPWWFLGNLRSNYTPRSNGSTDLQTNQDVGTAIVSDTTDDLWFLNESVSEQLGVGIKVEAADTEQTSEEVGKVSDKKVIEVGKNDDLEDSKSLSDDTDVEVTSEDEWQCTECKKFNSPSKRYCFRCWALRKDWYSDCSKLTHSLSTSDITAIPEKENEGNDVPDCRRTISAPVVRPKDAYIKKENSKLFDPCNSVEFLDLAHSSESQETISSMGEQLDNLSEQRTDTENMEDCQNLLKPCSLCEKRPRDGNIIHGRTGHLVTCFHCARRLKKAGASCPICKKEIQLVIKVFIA
Target sequence (Q00987 whole entry, looked up): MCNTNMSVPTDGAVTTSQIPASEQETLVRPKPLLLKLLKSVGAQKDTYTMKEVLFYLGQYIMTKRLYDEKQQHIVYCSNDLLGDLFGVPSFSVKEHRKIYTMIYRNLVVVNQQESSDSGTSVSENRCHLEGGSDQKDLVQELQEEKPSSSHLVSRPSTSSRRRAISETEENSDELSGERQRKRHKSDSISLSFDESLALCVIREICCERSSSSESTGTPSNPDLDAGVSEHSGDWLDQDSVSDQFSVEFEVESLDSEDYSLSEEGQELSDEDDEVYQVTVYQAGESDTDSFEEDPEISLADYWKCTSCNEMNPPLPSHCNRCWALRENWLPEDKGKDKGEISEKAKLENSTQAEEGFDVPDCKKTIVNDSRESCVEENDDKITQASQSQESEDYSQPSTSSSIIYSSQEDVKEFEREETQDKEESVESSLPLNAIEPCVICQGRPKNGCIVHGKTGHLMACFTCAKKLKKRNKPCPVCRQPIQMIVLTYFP
CSC inhib – cancer stem cell inhibition; inhibition, % at 7.5 µM; actives 1.1% (n = 300,000); cancer stem cell-like cells viability, luminescence; AID 2717; in the data active means inhibition above about 75%; tested in HMLE shEcad cells
Hits are given with their value; 0 = inactive; ? = inconclusive; - = not tested or not shown; + = active, no number.

SMILES	Gli-Sufu antag	GRIN3A LBD mod	MPTP block	Beta cell apopt	Mdm2-MdmX inh	CSC inhib
COc1cccc(/C=N/Nc2ccc([N+](=O)[O-])cc2)c1O	-	36.0	0	0	0	0
O=C(NCc1ccc2c(c1)OCO2)OCc1ccccc1	-	-	0	-	-	-
COc1cc(NS(=O)(=O)c2ccc(NC(=O)c3ccc(F)cc3)cc2)ncn1	0	13	0	0	0	0
COc1ccc(/C=C(\NC(=O)c2ccccc2)C(=O)NCCN2CCOCC2)cc1	0	0	0	0	0	0
CN(CC(=O)Nc1cccc(F)c1)C(=O)c1cn(-c2ccccc2)nc1-c1ccc(Cl)cc1	0	27	0	0	0	102
O=c1[nH][nH]c2c1[C@H](c1ccc(Cl)cc1)O[C@H](C1CCCC1)C2	-	-	0	-	-	-
COCCN(CCOC)Cc1cc(=O)oc2cc(C)c(Cl)cc12	-	-	0	-	-	-
Cc1ccc(O)c(-c2cc(C(=O)Nc3ccc(S(=O)(=O)N4CC(C)OC(C)C4)cc3)[nH]n2)c1 (stereo unspecified)	0	34.7	0	0	0	0
O=C1c2ccccc2C(=O)N1CC#CCN1CCN(C(c2ccccc2)c2ccccc2)CC1	0	0	0	0	0	96.1
c1ccc(COc2ccc(OCCN3CCCC3)cc2)cc1	0	0	0	0	0	0
O=C(CCn1c2c(c3ccccc31)CCCC2)NNC(=O)c1ccc(Cl)c([N+](=O)[O-])c1	0	20	0	0	0	0
CCN1CCN(CCCNC(=O)c2cc3c(s2)-c2ccccc2OC3)CC1	0	0	0	0	0	0
C/C(=N\NS(=O)(=O)c1ccccc1)c1cccc(NC(=O)c2cccc(Cl)c2)c1	0	15	0	0	0	?
O=C(c1ccc(CSc2ccccc2)cc1)N1CCN(c2ccccc2)CC1	0	0	0	0	0	+
Clc1ccc2c(N/N=C/c3cccnc3)ccnc2c1	0	0	0	0	0	0
COc1ccc(Cc2nc3ccc(C(=O)NCCc4ncccc4C)cc3o2)cc1OC	-	-	0	-	-	-
COc1ccccc1NC(=S)NC1CCCCC1	0	0	0	0	0	0
Cc1ccc(CCNC(=O)C2CCC(CNc3c(N4CCCC4)c(=O)c3=O)CC2)cc1 (stereo unspecified)	0	17	0	0	0	0
COc1ccc2[nH]c(C)c(CCNC(=S)Nc3cccc(C)c3C)c2c1	0	0	0	-	0	0
O=C(Nc1ccc(C(=O)N2CCCCC2)cc1)Nc1cccc(Cl)c1	0	13	0	0	0	0
CCc1ccc(NC(=O)CCC(=O)Nc2nnc(C(C)C)s2)cc1	0	0	0	0	0	0
COc1cccc(C(=O)N/N=C/c2ccc(OC3CSC3)cc2)c1	0	0	0	0	0	0
CCOc1ccc(C2=C(C=C(C#N)C#N)C(c3ccccc3)c3ccccc3O2)cc1 (stereo unspecified)	0	0	0	0	0	0
COc1ccc(/C=N/Nc2nc(-c3cccc(S(=O)(=O)N4CCCC4)c3)cs2)cc1OC	0	0	0	0	0	0
O=C1OCCN1C(=O)[C@H]1[C@H](c2ccc([N+](=O)[O-])cc2)C(c2cccc(Cl)c2)=NN1c1ccccc1	0	13.4	0	0	0	0
SMILES	Gli-Sufu antag	GRIN3A LBD mod	MPTP block	Beta cell apopt	Mdm2-MdmX inh	CSC inhib
N#Cc1c(Cl)nc(-c2ccncc2)nc1-c1ccccc1	0	11	0	0	0	0
Cc1ccc([N+](=O)[O-])cc1S(=O)(=O)Nc1cccc(-c2ccc(N3CCCC3)nn2)c1	0	12	0	0	0	0
O=C(COc1ccc2ccccc2c1Br)NC(=S)Nc1cccc(CO)c1	0	34	0	0	0	0
O=C(CN1CCCC1)Nc1ccccc1Sc1ccccc1	0	0	0	0	0	0
COc1cc(S(=O)(=O)Nc2ccc(C)cc2)ccc1N=Cc1c(C)c(C#N)c(=O)n(C)c1O	0	0	0	0	0	0
NC(=O)Nc1ccc(C(=O)OCC(=O)Nc2sccc2C(N)=O)cc1	0	32	0	-	0	-
CC(C)Nc1nc(-c2ccncc2)nc(-c2ccc(Cl)cc2)c1C#N	0	10	0	-	0	0
N#Cc1cc(-c2ccc(Cl)cc2)cnc1Sc1ccc(F)cc1	0	12.7	0	0	0	0
O=C1/C(=C\c2ccc(O)cc2)SC(=S)N1Cc1ccccc1	0	34.0	0	0	0	0
